Measurements published in PubChem BioAssay AID1159580 (chemical genetic matrix, 2015).
Values joined by “and” are separate entries in the source; they are usually repeats but may differ in a detail not shown here. Equal entries are not always repeated. The campaign covered roughly 5,500 compounds. About 2,000 (36%) were called active. Not shown: some 18% with an inconclusive outcome. The list shows a part of the results. Values without a mark were called inactive. Cut-off read from the data, not from the text of the source: active = normalized growth mostly below about 0.91 (no sharp cut-off); inconclusive = no clear call, values can overlap the other calls; inactive = mostly above about 0.92.

Test: chemical genetic growth profiling, strain panel (AID 1159580);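 note: tested at 20 µM; growth read once vehicle control cultures reached saturation at 30 °C; 1 = growth at the plate median or of vehicle wells; lower values mean less growth of the strain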
Details: S. cerevisiae deletion strains, growth OD

CC1=CC(=O)C2C(C)(C)CCC[C@]2(C)[C@@]1(O)CCc1ccoc1 (stereo partly specified)
normalized growth (locus YAL021C, strain ccr4, stronger effect = lower value): 0.986
normalized growth (locus YAL026C, strain drs2, stronger effect = lower value): 1
normalized growth (locus YAL030W, strain snc1, stronger effect = lower value): 0.984
normalized growth (locus YBL061C, strain skt5, stronger effect = lower value): 1.02
normalized growth (locus YBR009C, strain hhf1, stronger effect = lower value): 0.999
normalized growth (locus YBR021W, strain FUR4, stronger effect = lower value): 1.04
normalized growth (locus YBR023C, strain chs3, stronger effect = lower value): 0.982
normalized growth (locus YBR171W, strain sec66, stronger effect = lower value): 0.984
normalized growth (locus YBR229C, strain ROT2, stronger effect = lower value): 1.01
normalized growth (locus YBR231C, strain swc5, stronger effect = lower value): 1.03
normalized growth (locus YBR279W, strain paf1, stronger effect = lower value): 0.975
normalized growth (locus YCL011C, strain gbp2, stronger effect = lower value): 0.996
normalized growth (locus YCL016C, strain dcc1, stronger effect = lower value): 0.989
normalized growth (locus YCL029C, strain bik1, stronger effect = lower value): 0.997
normalized growth (locus YCL061C, strain MRC1, stronger effect = lower value): 1
normalized growth (locus YCL069W, strain vba3, stronger effect = lower value): 1.01
normalized growth (locus YCR088W, strain abp1, stronger effect = lower value): 0.992
normalized growth (locus YDL005C, strain med2, stronger effect = lower value): 0.988
normalized growth (locus YDL035C, strain GPR1, stronger effect = lower value): 1.03
normalized growth (locus YDL040C, strain nat1, stronger effect = lower value): 0.998
normalized growth (locus YDL074C, strain BRE1, stronger effect = lower value): 0.995
normalized growth (locus YDL101C, strain DUN1, stronger effect = lower value): 0.998
normalized growth (locus YDL185W, strain tfp1, stronger effect = lower value): 0.955
normalized growth (locus YDL192W, strain arf1, stronger effect = lower value): 0.998
normalized growth (locus YDR001C, strain nth1, stronger effect = lower value): 1.01
normalized growth (locus YDR069C, strain doa4, stronger effect = lower value): 0.994
normalized growth (locus YDR101C, strain arx1, stronger effect = lower value): 1.01
normalized growth (locus YDR137W, strain rgp1, stronger effect = lower value): 0.825 (active)
normalized growth (locus YDR150W, strain NUM1, stronger effect = lower value): 0.988
normalized growth (locus YDR159W, strain sac3, stronger effect = lower value): 1.02
normalized growth (locus YDR162C, strain NBP2, stronger effect = lower value): 1
normalized growth (locus YDR195W, strain ref2): 1.08
normalized growth (locus YDR297W, strain sur2, stronger effect = lower value): 0.991
normalized growth (locus YDR318W, strain mcm21, stronger effect = lower value): 0.997
normalized growth (locus YDR334W, strain swr1, stronger effect = lower value): 1.01
normalized growth (locus YDR335W, strain msn5, stronger effect = lower value): 0.958
normalized growth (locus YDR388W, stronger effect = lower value): 0.999
normalized growth (locus YDR392W, strain spt3, stronger effect = lower value): 0.628 (active)
normalized growth (locus YDR502C, strain sam2, stronger effect = lower value): 0.98
normalized growth (locus YEL003W, strain gim4, stronger effect = lower value): 1.02
normalized growth (locus YEL037C, strain rad23, stronger effect = lower value): 1
normalized growth (locus YEL061C, strain CIN8 (second series), stronger effect = lower value): 0.995
normalized growth (locus YEL061C, strain CIN8, stronger effect = lower value): 1
normalized growth (locus YER015W, strain faa2, stronger effect = lower value): 0.99
normalized growth (locus YER016W, strain bim1, stronger effect = lower value): 0.994
normalized growth (locus YER110C, stronger effect = lower value): 0.987
normalized growth (locus YER111C, strain swi4, stronger effect = lower value): 0.999
normalized growth (locus YER155C, strain BEM2 (second series), stronger effect = lower value): 1.03
normalized growth (locus YER155C, strain BEM2, stronger effect = lower value): 0.989
normalized growth (locus YER167W, strain BCK2, stronger effect = lower value): 0.989
normalized growth (locus YFR010W, strain ubp6, stronger effect = lower value): 1.04
normalized growth (locus YGL078C, strain dbp3, stronger effect = lower value): 0.966
normalized growth (locus YGL086W, strain mad1, stronger effect = lower value): 0.995
normalized growth (locus YGL167C, strain pmr1, stronger effect = lower value): 0.987
normalized growth (locus YGL173C, strain kem1, stronger effect = lower value): 1.01
normalized growth (locus YGL227W, strain vid30, stronger effect = lower value): 0.991
normalized growth (locus YGL240W, strain doc1, stronger effect = lower value): 1.01
normalized growth (locus YGL248W, strain PDE1, stronger effect = lower value): 1.03
normalized growth (locus YGL253W, strain hxk2, stronger effect = lower value): 1.03
normalized growth (locus YGR078C, strain PAC10, stronger effect = lower value): 1.01
normalized growth (locus YGR135W, strain pre9, stronger effect = lower value): 0.941
normalized growth (locus YGR252W, strain gcn5, stronger effect = lower value): 1.08
normalized growth (locus YHR013C, strain ard1, stronger effect = lower value): 0.98
normalized growth (locus YHR027C, strain rpn1, stronger effect = lower value): 0.99
normalized growth (locus YHR030C, strain SLT2, stronger effect = lower value): 1.05
normalized growth (locus YHR079C, strain IRE1 (second series), stronger effect = lower value): 0.972
normalized growth (locus YHR079C, strain IRE1, stronger effect = lower value): 1.04
normalized growth (locus YHR094C, strain hxt1, stronger effect = lower value): 0.973
normalized growth (locus YHR129C, strain ARP1, stronger effect = lower value): 0.989
normalized growth (locus YHR142W, strain chs7, stronger effect = lower value): 0.96
normalized growth (locus YHR200W, strain rpn10, stronger effect = lower value): 1
normalized growth (locus YIL066C, strain RNR3, stronger effect = lower value): 0.998
normalized growth (locus YIL073C, strain SPO22, stronger effect = lower value): 1.02
normalized growth (locus YIL125W, strain kgd1, stronger effect = lower value): 0.98
normalized growth (locus YIR030C, strain dcg1, stronger effect = lower value): 0.976
normalized growth (locus YJL092W, strain hpr5, stronger effect = lower value): 1
normalized growth (locus YJL095W, strain BCK1 (second series), stronger effect = lower value): 0.995
normalized growth (locus YJL095W, strain BCK1, stronger effect = lower value): 1.02 and 1.03
normalized growth (locus YJL115W, strain asf1, stronger effect = lower value): 0.982
normalized growth (locus YJL129C, strain trk1, stronger effect = lower value): 0.945
normalized growth (locus YJL134W, strain LCB3, stronger effect = lower value): 0.99
normalized growth (locus YJL154C, strain vps35, stronger effect = lower value): 1
normalized growth (locus YJL164C, strain tpk1, stronger effect = lower value): 0.955
normalized growth (locus YJL166W, strain qcr8, stronger effect = lower value): 0.995
normalized growth (locus YJL168C, strain set2, stronger effect = lower value): 0.983
normalized growth (locus YJL187C, strain SWE1 (second series), stronger effect = lower value): 1
